In all, about 65,000 compounds went through this assay and about 3,600 (5.5%) were called active. The entries come from a sample that favours actives as a whole. Values without a mark were called inactive.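 The calls were made as follows: active = at 10 µM, mean starting fluorescence two-fold or more over control wells; inactive = the rest.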

The nature of this assay: intrinsic fluorescence of library compounds, ex339/em460 – biochemical, MLSMR library, data from DPM-DC assay, artefact control, profiling panel (AID 709).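 Also: signal is the first read of a kinetic run.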 As to conditions: compound autofluorescence, ex339/em460 nm, NADH buffer; at 10 µM; active compounds read high; 1 = no-compound wells, NADH background.
`Cn1c(COc2ccc(Cl)cc2)nc2ccccc2c1=O`: the fluorescence fold increase is 1.18.

`O=C(Nc1cccc(NC(=O)N2CCN(c3ccccc3)CC2)c1)N1CCN(c2ccccc2)CC1`: the fluorescence fold increase is 1.06.

With `COc1ccc(-c2cc(C(=O)NC(C(=O)O)C(C)C)c(C)o2)cc1OC` (stereo not given), the fluorescence fold increase is 1.05.

Regarding `O/N=C(\c1ccc2c(c1)OCCO2)C1CCCCC1`, the fluorescence fold increase is 1.08.

For the compound `Cc1ccc(C(=O)Nc2nnc(-c3cccs3)s2)cc1C`, the fluorescence fold increase is 3.04 (active).

Consider `COc1ccccc1NC(=O)CN1CCN(S(=O)(=O)c2ccc(Br)cc2)CC1`, for which the fluorescence fold increase was 1.

For the compound `CCCOP(=O)(c1ccc(N(C)C)cc1)C(O)c1cc(OC)c(OC)c(OC)c1` (stereo not given), the fluorescence fold increase is 1.13.

Regarding `CC(C)OCCCNc1ncnc2c1[nH]c1ccc(F)cc12`, the fluorescence fold increase is 3.76 (active).

Consider `CCOC(=O)c1c(C(C#N)C#N)cc(C)nc1C`, for which the fluorescence fold increase was 0.98.

For the compound `Cc1ccc(C(=O)COc2cccc(NC(=O)c3ccco3)c2)cc1`, the fluorescence fold increase is 1.18.

As to `Cc1nc2cc(-c3ccc(F)cc3)nn2c(N2CCOCC2)c1C`, the fluorescence fold increase was 1.16.

For the compound `N#Cc1nc(COc2ccc(-c3ccccc3)cc2)oc1NCc1cccnc1`, the fluorescence fold increase is 1.07.

Consider `Cc1ccc(NC(=O)c2cc(-c3ccc(C)o3)nc3ccccc23)nc1`, for which the fluorescence fold increase is 2.48 (active).

Take `CCOc1ccccc1N(CC(=O)Nc1ccccc1C(=O)OC)S(C)(=O)=O`: the fluorescence fold increase is 1.11.

With `CCCn1c(O)c(CN2CCCC(C)C2)c(C)c(C#N)c1=O` (stereo not given), the fluorescence fold increase is 1.26.

As for `C=CCn1c2ccccc2c2nnc(SC(CC)C(=O)Nc3nc(C)c(C(=O)OCC)s3)nc21` (stereo not given), the fluorescence fold increase was 1.22.

`CC1=Nn2c(nnc2-c2ccccc2)SC1`: the fluorescence fold increase was 1.

`CCc1c(C)nc(N2CCN(Cc3ccccc3)CC2)[nH]c1=O`: the fluorescence fold increase was 1.06.

Regarding `C/C(O)=C\c1nc(=O)c2c(C)cc(C)nc2n1-c1ccccc1`, the fluorescence fold increase is 1.08.

On to `O=C(Nc1nccs1)C1CCCN1S(=O)(=O)c1cccc2cccnc12` (stereo not given), for which the fluorescence fold increase is 1.

For `O=C(Cn1c(=S)nc2ccccn21)N1CCc2ccccc2C1`, the fluorescence fold increase was 1.17.

Take `COCCNC(=O)CSc1nc2c(n1-c1ccccc1)CCCC2`: the fluorescence fold increase is 1.16.

Regarding `O=C(NCc1ccccn1)Nc1ccc(F)cc1`, the fluorescence fold increase is 1.14.

Turning to `O=C(CSc1nnc(-c2ccccn2)n1-c1ccccc1)Nc1ccc2c(c1)OCO2`, the fluorescence fold increase is 1.08.

For the compound `COc1ccccc1-n1c(CNC(=O)c2ccccc2)nnc1SCC(=O)Nc1nnc(C)s1`, the fluorescence fold increase is 1.12.

For the compound `O=C(NCCCN1CCCCCC1)C1CC(=O)N(C2CCCC2)C1` (stereo not given), the fluorescence fold increase is 1.16.

As for `Cc1cccc(OCc2nnc(SCC(=O)N3CCN(C(=O)c4ccco4)CC3)n2C)c1C`, the fluorescence fold increase was 1.11.

Turning to `Nc1ncc(-c2cc3ccccc3oc2=O)s1`, the fluorescence fold increase is 1.43.

`COC(=O)c1cn(CC(=O)NCc2cccs2)c2ccccc12`: the fluorescence fold increase was 1.12.

Turning to `COc1ccc2nc(NC3=NCN(CC4CCCO4)CN3)nc(C)c2c1` (stereo not given), the fluorescence fold increase is 1.66.

On to `CCOCCN(C=O)c1cccc(OC)c1`, for which the fluorescence fold increase was 1.15.

`COc1ccc2oc(C)c(NC(C)=O)c2c1`: the fluorescence fold increase was 1.06.

In the case of `NC(=NC(=O)c1ccccc1)C1=C(O)CCC1=O`, the fluorescence fold increase was 1.14.

As to `CN1C(=O)c2ccc(NC(=O)c3c(F)c(F)c(F)c(F)c3F)cc2C1=O`, the fluorescence fold increase is 2.11 (active).

With `COc1ccc(CCN(Cc2cc3cccc(C)c3[nH]c2=O)C(=O)N2CCCC2)cc1OC`, the fluorescence fold increase was 1.08.

As for `COC(=O)c1c(-c2ccc(C)cc2)csc1N`, the fluorescence fold increase is 1.09.

Regarding `Cc1cc(C(F)(F)F)nn1-c1nc(-c2ccco2)cc(C(F)(F)F)n1`, the fluorescence fold increase is 2.81 (active).

Regarding `CN(C)CCCNc1c2c(c(C#N)c3nc4ccccc4n13)CCC2`, the fluorescence fold increase is 2.1 (active).

As to `O=C(NCc1cccs1)c1ccc2c(c1)ncn2C1CCCC1`, the fluorescence fold increase was 1.03.

In the case of `COc1ccccc1Nc1ncnc2c1oc1ccccc12`, the fluorescence fold increase is 1.7.

Regarding `Cn1c2ccccc2c2c(C(=O)N3CCN(c4ccc(F)cc4)CC3)cn(C3CCCC3)c(=O)c21`, the fluorescence fold increase is 1.57.

For the compound `CCOC(=O)c1nc(-c2ccc3c(c2)OCO3)[nH]c1C`, the fluorescence fold increase is 1.4.

As for `COc1ccc2[nH]c3ccc(OC)cc3c2c1`, the fluorescence fold increase was 1.46.

Turning to `CS(=O)(=O)N1CCN(C(=O)c2cc3ccccc3oc2=O)CC1`, the fluorescence fold increase was 1.14.

With `COc1ccc(S(=O)(=O)N2CCCC2)c(C)c1C`, the fluorescence fold increase was 1.06.

On to `O=C(Nc1ccncc1)c1cc2ccccc2o1`, for which the fluorescence fold increase was 1.02.

On to `O=C(CSc1nc2ncccc2[nH]1)Nc1ccc2c(c1)OCCO2`, for which the fluorescence fold increase is 1.01.

For `CCC(C)(NC(=O)c1ccccn1)C(=O)NC1CCCCC1` (stereo not given), the fluorescence fold increase is 1.14.

Regarding `Cc1ccc(OCCCC(=O)N2CCOCC2)c(C)c1`, the fluorescence fold increase was 1.13.

On to `CCCCc1cc(=O)oc2cc(C)cc(OCc3nn[nH]n3)c12`, for which the fluorescence fold increase is 3.84 (active).

As to `Cc1ccc2c(CSc3nncs3)cc(=O)oc2c1`, the fluorescence fold increase was 1.02.

In the case of `CCC(=O)Nc1ccc(C(=O)Nc2ccc3c(c2)C(=O)N(CC2CCCO2)C3=O)cc1` (stereo not given), the fluorescence fold increase is 1.59.

For `CCN1CCc2c(C#N)c(NCc3ccccc3)nc(NCCO)c2C1`, the fluorescence fold increase was 2.3 (active).

As to `CC(=O)O[C@]1(C(C)=O)CC[C@H]2[C@@H]3C=C(C)C4=CC(=O)CC[C@]4(C)[C@H]3CC[C@@]21C`, the fluorescence fold increase was 1.

On to `C=CCSc1nc2ccccc2[nH]1`, for which the fluorescence fold increase is 1.11.

`COc1ccc(OC)c(CN2C(=O)CCC2(C)C(=O)NC2CCCCCC2)c1` (stereo not given): the fluorescence fold increase was 1.09.

As to `CC(C)Cn1c(CCC(=O)O)ccc1-c1cccs1`, the fluorescence fold increase was 3.14 (active).

Take `CCOc1cccc(NC(=O)C2CCCN(S(=O)(=O)c3ccc(OC)cc3)C2)c1` (stereo not given): the fluorescence fold increase is 1.02.

For the compound `CC(C)Cn1c(N)c(C(=O)NCc2cccs2)c2nc3ccccc3nc21`, the fluorescence fold increase was 3.03 (active).

Regarding `COC(=O)c1ccc2c(c1)S(=O)(=O)NC(=NCCCN1CCOCC1)S2`, the fluorescence fold increase is 1.06.

Turning to `CCOC(=O)CSc1nnc(-c2ccco2)n1C`, the fluorescence fold increase was 1.04.

For `Cn1nnc2cc(C(=O)NCCC3=CCCCC3)ccc21`, the fluorescence fold increase was 1.03.

Regarding `COc1ccc(CCNC(=O)c2cc(-c3ccc4c(c3)OCO4)on2)cc1OC`, the fluorescence fold increase was 1.07.

`CCOc1ccccc1-n1c(SCC(=O)NCc2ccco2)nnc1-c1ccncc1`: the fluorescence fold increase is 1.07.

Regarding `COc1ccc(N2CCN(C(=O)CSc3ncnc4c3cnn4-c3ccc(OC)cc3)CC2)cc1`, the fluorescence fold increase is 1.23.

With `O=C(COc1ccccc1)NCc1ccc2c(c1)OCO2`, the fluorescence fold increase is 1.08.

Consider `CCc1cc(=O)oc2cc(C)cc(OC(C)C(=O)O)c12` (stereo not given), for which the fluorescence fold increase is 3.78 (active).

Take `COc1ccc(OCc2ccc(-c3nc4ccccc4c(=O)n3N)o2)cc1`: the fluorescence fold increase was 1.1.

As to `Nc1cc(=O)nc(SCc2ccccc2)n1Cc1ccco1`, the fluorescence fold increase is 1.05.

On to `CCn1c(SCC(=O)NCc2ccco2)nnc1-c1ccc(N)cc1`, for which the fluorescence fold increase is 1.1.

Take `O=C1[C@@H]2C(Cc3ccc(O)cc3)NC3(C(=O)Nc4ccc(F)cc43)[C@@H]2C(=O)N1c1ccc(F)cc1` (stereo not given in full): the fluorescence fold increase was 1.1.

On to `O=c1[nH]c(=O)n(Cc2ccco2)c2c1C(C(F)(F)F)(C(F)(F)F)N=C(c1ccco1)N2`, for which the fluorescence fold increase is 1.16.

Regarding `Cc1cc(C)c2c(c1)cc(C)c1nnc(SCC(=O)Nc3cc(C)on3)n12`, the fluorescence fold increase is 1.09.

Consider `CCOC(=O)c1c(C)oc2ccc(OCC(=O)N(CC)CC)cc12`, for which the fluorescence fold increase was 1.07.

`CSc1nnc(CNC(=O)c2ccccc2)n1-c1ccc(F)cc1`: the fluorescence fold increase is 1.11.

As to `Cc1ccc(C(=O)Nc2ccc3c(c2)OCO3)cc1S(=O)(=O)N1CCCCC1`, the fluorescence fold increase was 1.08.

With `CCc1ccc(CCC(=O)Nc2ccc(S(N)(=O)=O)cc2)o1`, the fluorescence fold increase is 1.08.

With `CCCCn1c(SCC(=O)NCC2CCCO2)nc2ccc(N3CCOCC3)cc2c1=O` (stereo not given), the fluorescence fold increase is 4.22 (active).

As to `CCOc1ccc2[nH]c(=O)c(CN(CCCO)C(C)=O)cc2c1`, the fluorescence fold increase is 3.27 (active).

Regarding `COc1ccc(C(=O)NCCc2ccc(S(N)(=O)=O)cc2)cc1OC`, the fluorescence fold increase was 1.15.

Take `COCCn1nnnc1C(c1cc2ccc(OC)cc2[nH]c1=O)N1CCc2ccccc2C1` (stereo not given): the fluorescence fold increase was 1.12.

Take `CC(Nc1nc(N2CCCC2)nc2ccccc12)c1ccccc1` (stereo not given): the fluorescence fold increase was 2.43 (active).

`CCOC(=O)C1CCN(C(=O)C2CCN(S(=O)(=O)N3CCCC3)CC2)CC1`: the fluorescence fold increase was 1.03.

Take `CCc1c(O)nc(SCC(=O)N2CCCCC2)n(-c2ccccc2C)c1=O`: the fluorescence fold increase is 1.04.

`COc1ccc(CCn2c(=N)c(C(=O)NCc3ccco3)cc3c(=O)n4cccc(C)c4nc32)cc1`: the fluorescence fold increase is 1.64.

For `COc1ccc2c(c1)CCc1c(C(=O)N3CCCC3)noc1-2`, the fluorescence fold increase was 1.1.

Regarding `COc1ccccc1NC1=NC(c2ccc(Cl)cc2)N=C(N)N1` (stereo not given), the fluorescence fold increase is 1.03.

For `CCOC(=O)CN1C(=O)C(O)(CC(=O)c2ccccn2)c2ccccc21` (stereo not given), the fluorescence fold increase is 1.04.

`CSCCC(NC(N)=O)C(=O)N(C)CC(=O)Nc1ccc(C)cc1` (stereo not given): the fluorescence fold increase is 0.91.

With `CN1CCCc2cc(C#N)c(=O)[nH]c21`, the fluorescence fold increase is 2.4 (active).

As to `Cc1ccc(C(C)C)c(OCc2nnc(SCC(=O)Nc3nccs3)n2C)c1`, the fluorescence fold increase was 1.13.

In the case of `Nc1ccc(-c2nnc(-c3ccc(-c4ccccc4)cc3)o2)cc1`, the fluorescence fold increase is 3.89 (active).

For `Cc1cc(=O)oc(C)c1C(=O)Nc1cnc2ccccc2c1`, the fluorescence fold increase was 1.27.

As to `CCOC(=O)N1CCN(C(=O)c2ccc3nc4cc(Cl)ccc4c(=O)n3c2)CC1`, the fluorescence fold increase is 3.31 (active).

Regarding `CCOC(=O)Cc1c(C)nc2c(C#N)c(C)nn2c1C`, the fluorescence fold increase is 3.62 (active).

For the compound `COc1ccc(CNC2CCCCC2)cc1`, the fluorescence fold increase is 1.1.

As to `CCOC(=O)N1CCN(C(=O)c2nn(-c3ccc(C)cc3)c(=O)c3c2c2ccccc2n3C)CC1`, the fluorescence fold increase was 2.21 (active).

`Cc1ccc2c(c1)c1ncnc(N3CCc4ccccc4C3)c1n2C`: the fluorescence fold increase was 3.33 (active).

With `CCOC(=O)c1ccc(COC(=O)c2cc(=O)[nH]c3ccccc23)o1`, the fluorescence fold increase was 2.1 (active).

Regarding `Cc1ccc(S(=O)(=O)N2CCC(C(=O)N[C@@H](C)C(=O)NCCc3ccccc3)CC2)cc1`, the fluorescence fold increase is 1.11.
